# Screens deposited in PubChem by The Scripps Research Institute Molecular Screening Center.
# In the library only some 1.8% were active in any assay of this set; here they are far more common.
# PAD4 inh – human PAD4 inhibitors, primary screen, biochemical, fluorescence polarization, 1536-well format; recombinant PAD4, RCA probe fluorescence polarization; Protein-arginine deiminase type-4 (Homo sapiens), Q9UM07; inhibition, % at 6.36 µM; 330,000 tested, 0.41% active; AID 485272, 2010;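 active means percent inhibition above a cutoff equal to the mean of all tested compounds plus 3 SD, cut at about 15% in these data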;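 further: 0% = PAD4 with RCA probe and DMSO and 100% = probe without PAD4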
# PME-1 primary – PME-1 inhibitors via competitive probe labeling, primary screen, biochemical, fluorescence polarization, FP-Rh probe, HTS | 320,000 tested, 0.53% active | inhibition, % at 5.9 µM | recombinant PME-1 | Protein phosphatase methylesterase 1 (Homo sapiens), Q9Y570;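 active means inhibition above the campaign mean of all compounds plus 3 SD, cut at about 26% in these data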;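 further: competitive labeling of PME-1 active site by serine hydrolase directed probe; 0% = PME-1 with DMSO and 100% = wells lacking PME-1 enzyme; inhibitors block probe labeling so polarization falls and inhibition rises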
# LYPLA2 inh – LYPLA2 inhibitors, primary screen, counter-screen for PME1 inhibitor project, biochemical, fluorescence polarization, FP-Rh probe ABPP; recombinant LYPLA2; inhibition, % at 5.9 µM; 320,000 tested, 0.38% active;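 active means inhibition above the screen-wide mean plus 3 SD, limit set per campaign, cut at about 26% in these data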;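 further: 0% = LYPLA2 with DMSO and 100% = wells lacking LYPLA2 enzyme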
# Target sequence (O95372 whole entry, looked up): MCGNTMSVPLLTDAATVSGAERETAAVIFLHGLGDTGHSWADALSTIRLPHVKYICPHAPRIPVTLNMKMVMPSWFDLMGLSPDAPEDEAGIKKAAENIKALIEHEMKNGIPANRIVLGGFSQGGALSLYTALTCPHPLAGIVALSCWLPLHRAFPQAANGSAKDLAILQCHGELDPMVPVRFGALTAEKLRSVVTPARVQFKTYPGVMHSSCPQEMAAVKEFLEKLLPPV
# LYPLA1 inh – LYPLA1 inhibitors, primary screen, counter-screen for PME1 inhibitor project, biochemical, fluorescence polarization, FP-Rh probe ABPP | Acyl-protein thioesterase 1 (Homo sapiens), O75608 | recombinant LYPLA1 | inhibition, % at 5.9 µM | 320,000 tested, 0.16% active | AID 2174, 2009;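 active means inhibition above the mean of all tested compounds plus 3 SD, set per campaign, cut at about 14% in these data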;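 further: inhibitors block serine hydrolase probe labeling of LYPLA1 so polarization falls; 0% = enzyme with DMSO and 100% = wells lacking LYPLA1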
# Target sequence (O75608 whole entry, looked up): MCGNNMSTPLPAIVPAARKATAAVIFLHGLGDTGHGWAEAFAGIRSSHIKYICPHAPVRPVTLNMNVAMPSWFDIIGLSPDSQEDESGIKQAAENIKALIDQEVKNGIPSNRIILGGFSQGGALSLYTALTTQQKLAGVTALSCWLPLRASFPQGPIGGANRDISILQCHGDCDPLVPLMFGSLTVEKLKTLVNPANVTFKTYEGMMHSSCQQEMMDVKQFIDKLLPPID
# GSTO1 counter – inhibitors of recombinant GSTO1, primary screen, counter-screen for RBBP9 inhibitor project, biochemical, fluorescence polarization. Glutathione S-transferase omega-1 (Homo sapiens), P78417. activity-based probe fluorescence polarization. inhibition, % at 5.96 µM. 300,000 tested, 1.1% active;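 active means inhibition above the campaign mean inhibition plus 3 SD, cut at about 35% in these data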;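 further: 0% = GSTO1-1 with DMSO and 100% = wells lacking GSTO1-1 enzyme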
# Fam108B inh – mouse Fam108B serine hydrolase inhibitors, primary screen, counter-screen for RBBP9 inhibitor project, biochemical, fluorescence polarization; 300,000 tested, 0.33% active; inhibition, % at 9.51 µM; recombinant Fam108B, FP-Rh probe fluorescence polarization; AID 1947, 2009;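 active means inhibition above the screen mean inhibition plus 3 SD, computed separately per campaign, cut at about 18% in these data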;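 further: inhibitors lower polarization as less probe binds the enzyme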
# LYPLA2 confirm – LYPLA2 inhibitors, retest, confirmation, counter-screen for PME1 inhibitor project, biochemical, fluorescence polarization, FP-Rh probe ABPP | shares compounds with LYPLA2 inh | recombinant LYPLA2 | inhibition, % at 5.9 µM | 1,100 tested, 72% active;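 active means mean inhibition across replicates above the hit cutoff set in the primary screen, cut at about 26% in these data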;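 further: blocked labeling of the enzyme by serine hydrolase FP-Rh probe lowers polarization; 0% = enzyme with DMSO and 100% = wells lacking LYPLA2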
# LYPLA2 gel ABPP – LYPLA2 inhibitors in proteome, late-stage follow-up, gel-based competitive ABPP, fluorescence, assay provider; shares compounds with LYPLA2 inh; inhibition, % at 20 µM; AID 652029, 2013; rhLYPLA2 in mouse brain proteome, gel ABPP FP-Rh; 150 tested, 30% active;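 active means inhibition of LYPLA2 enzyme probe labeling above about 50%, limit read from the data; inactive means inhibition below that limit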;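 further: loss of FP-Rh probe labeling of the LYPLA2 gel band measured as band density; 0% = DMSO only control band and 100% = blank gel background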
# The depositor's hits bear a star; nt = no result shown.
SMILES,PAD4 inh,PME-1 primary,LYPLA2 inh,LYPLA1 inh,GSTO1 counter,Fam108B inh,LYPLA2 confirm,others
CCC(=O)Oc1ccc2c(=O)c(-c3ccc4ccccc4n3)c(CC)oc2c1C,0,-1,1,-1,9,6,nt,
COc1ccc(N2CCN(C(=O)c3cc4c(s3)CCCCC4)CC2)cc1,-7,2,62*,1,nt,nt,62*,LYPLA2 gel ABPP=32
CCCc1ncc(CN2CCCC(C(=O)Nc3ccc(-c4cccc(OC)c4)cc3)C2)cn1 (stereo unspecified),0,-4,15,0,-2,-3,nt,
CC(=O)Nc1ccc(NC(=O)c2ccccc2Nc2ccccc2)cc1,-3,7,1,-3,1,3,nt,
CC(=O)c1ccc(N2CCN(C(=O)c3cc4c(s3)CCCC4)CC2)cc1,6,-4,44*,3,2,-4,54*,LYPLA2 gel ABPP=28
Cc1ccc(Nc2cc(=O)oc3ccccc23)c(C)c1,2,1,3,-1,-3,-1,nt,
O=C1C2CCCCN2C(=O)N1CCCCN1CCN(c2ccc([N+](=O)[O-])cc2)CC1 (stereo unspecified),4,1,31*,6,7,4,16,
CC(=O)c1ccc(CCCCCCCCCC(=O)O)s1,0,-3,59*,3,5,0,57*,LYPLA2 gel ABPP=18
CC(=O)N1N=C(c2cccc([N+](=O)[O-])c2)OC1c1ccc(Br)cc1 (stereo unspecified),1,1,5,3,-6,0,nt,
CCCCCCCCCCCCCCCC[n+]1cccc2ccccc21,7,9,32*,8,7,13,57*,
COc1ccc(/C=C(\NC(=O)c2ccco2)C(=O)NCc2ccco2)cc1,-1,-12,-4,1,5,-2,nt,
CC1CCCC(C)N1C(=O)COC(=O)c1c[nH]c2ccccc12 (stereo unspecified),-1,-2,7,0,nt,nt,nt,
O=[N+]([O-])c1ccc(C(O)CN2CCN(C/C=C/c3ccccc3)CC2)cc1 (stereo unspecified),0,4,62*,8,12,-5,54*,LYPLA2 gel ABPP=36
Cc1cccc(-n2c(CNC(=O)c3ccc(S(=O)(=O)N4CCCCC4)cc3)n[nH]c2=S)c1,-2,5,79*,0,7,1,5,
COc1ccccc1Oc1ccc2c(c1)C(=O)N(c1cccc(O)c1)C2=O,0,-5,51*,-9,3,-4,51*,LYPLA2 gel ABPP=34
CCCCc1nc2cc(C(=O)N3CCCC(COC)C3)ccc2o1 (stereo unspecified),-4,4,-4,-2,-2,-4,nt,
CC(=O)Nc1ccc(NC(=O)CCCCCN2C(=O)c3ccccc3C2=O)cc1,5,-2,14,-2,6,-3,nt,
COc1ccc(C(=O)CCC(=O)N2CCN(c3ccccc3)CC2)cc1,-3,-1,5,3,-1,2,nt,
CNC(=O)COC(=O)c1ccc(Cl)c(S(=O)(=O)N2CCCC2)c1,6,1,28*,3,4,3,6,
